Experimental data from PubChem BioAssay AID1159580 (chemical genetic matrix, 2015).
In all, about 5,500 compounds went through this assay and about 2,000 (36%) were called active. Inconclusive results (about 18%) are left out. No stated cut-off is given here; in the data, active means normalized growth mostly below about 0.91 (no sharp cut-off); inconclusive means no clear call, values can overlap the other calls; inactive means mostly above about 0.92. This is one part of the list.

Assay: chemical genetic growth profiling, strain panel (AID 1159580);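 further: tested at 20 µM; growth read once vehicle control cultures reached saturation at 30 °C; 1 = growth at the plate median or of vehicle wells; lower values mean less growth of the strain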
Details: growth OD
[1] = S. cerevisiae deletion strains, locus YDL101C, strain DUN1, active compounds read low
[2] = S. cerevisiae deletion strains, locus YHR030C, strain SLT2, active compounds read low
[3] = S. cerevisiae deletion strains, locus YAL013W, strain DEP1, active compounds read low
[4] = S. cerevisiae deletion strains, locus YBR229C, strain ROT2, active compounds read low
[5] = S. cerevisiae deletion strains, locus YDL134C, strain PPH21, active compounds read low
[6] = S. cerevisiae deletion strains, locus YDR150W, strain NUM1, active compounds read low
[7] = S. cerevisiae deletion strains, locus YEL061C, strain CIN8, active compounds read low
[8] = S. cerevisiae deletion strains, locus YGR078C, strain PAC10, active compounds read low
[9] = S. cerevisiae deletion strains, locus YHR087W, strain rtc3, active compounds read low
[10] = S. cerevisiae deletion strains, locus YJR043C, strain POL32, active compounds read low
[11] = S. cerevisiae deletion strains, locus YJR075W, strain HOC1, active compounds read low
[12] = S. cerevisiae deletion strains, locus YLR039C, strain RIC1, active compounds read low
[13] = S. cerevisiae deletion strains, locus YLR058C, strain SHM2 (second series), active compounds read low
[14] = S. cerevisiae deletion strains, locus YLR085C, strain ARP6, active compounds read low
[15] = S. cerevisiae deletion strains, locus YLR262C, strain YPT6, active compounds read low
[16] = S. cerevisiae deletion strains, locus YML094W, strain GIM5, active compounds read low
[17] = S. cerevisiae deletion strains, locus YMR219W, strain ESC1, active compounds read low
[18] = S. cerevisiae deletion strains, locus YMR263W, strain SAP30, active compounds read low
[19] = S. cerevisiae deletion strains, locus YMR307W, strain GAS1, active compounds read low
[20] = S. cerevisiae deletion strains, locus YNL153C, strain GIM3, active compounds read low
[21] = S. cerevisiae deletion strains, locus YNL298W, strain CLA4 (second series), active compounds read low
[22] = S. cerevisiae deletion strains, locus YNL322C, strain KRE1, active compounds read low
[23] = S. cerevisiae deletion strains, locus YNR030W, strain Alg12, active compounds read low
[24] = S. cerevisiae deletion strains, locus YPL055C, strain LGE1, active compounds read low
[25] = S. cerevisiae deletion strains, locus YPL241C, strain CIN2, active compounds read low
[26] = S. cerevisiae deletion strains, locus YPR135W, strain CTF4, active compounds read low
[27] = S. cerevisiae strains, strain wild type, active compounds read low
[28] = S. cerevisiae deletion strains, locus YOL006C, strain TOP1, active compounds read low

Measured: normalized growth

Cc1ccc(S(=O)(=O)Nc2ccc(Oc3ccc(F)cc3)cc2)cc1
active: [2] 0.767 | S. cerevisiae deletion strains, locus YLR113W, strain HOG1, active compounds read low 0.739 | S. cerevisiae deletion strains, locus YPL256C, strain CLN2, active compounds read low 0.815
inactive: S. cerevisiae deletion strains, locus YAR019C, strain CDC15, active compounds read low 0.98 | S. cerevisiae deletion strains, locus YBL105C, strain PKC1, active compounds read low 0.977 | S. cerevisiae deletion strains, locus YBR135W, strain CKS1, active compounds read low 0.983 | S. cerevisiae deletion strains, locus YBR136W, strain MEC1, active compounds read low 0.985 | S. cerevisiae deletion strains, locus YBR160W, strain CDC28, active compounds read low 0.976 | S. cerevisiae deletion strains, locus YDL017W, strain CDC7, active compounds read low 0.985 | S. cerevisiae deletion strains, locus YDL028C, strain MPS1, active compounds read low 0.987 | [1] 0.982 | S. cerevisiae deletion strains, locus YDL108W, strain KIN28, active compounds read low 0.977 | S. cerevisiae deletion strains, locus YDL132W, strain cdc53, active compounds read low 0.974 | S. cerevisiae deletion strains, locus YDL214C, strain PRR2, active compounds read low 0.907 | S. cerevisiae deletion strains, locus YDR052C, strain DBF4, active compounds read low 0.979 | S. cerevisiae deletion strains, locus YDR054C, strain cdc34, active compounds read low 0.975 | S. cerevisiae deletion strains, locus YDR226W, strain ADK1, active compounds read low 0.983 | S. cerevisiae deletion strains, locus YDR477W, strain SNF1, active compounds read low 0.927 | S. cerevisiae deletion strains, locus YER123W, strain YCK3, active compounds read low 0.866 | S. cerevisiae deletion strains, locus YER133W, strain GLC7, active compounds read low 0.93 | S. cerevisiae deletion strains, locus YFL009W, strain cdc4, active compounds read low 0.983 | S. cerevisiae deletion strains, locus YFL029C, strain CAK1, active compounds read low 0.977 | S. cerevisiae deletion strains, locus YFR003C, strain YPI1, active compounds read low 0.979 | S. cerevisiae deletion strains, locus YFR019W, strain FAB1, active compounds read low 0.95 | S. cerevisiae deletion strains, locus YFR028C, strain CDC14, active compounds read low 0.972 | S. cerevisiae deletion strains, locus YGR040W, strain KSS1, active compounds read low 0.915 | S. cerevisiae deletion strains, locus YGR052W, strain FMP48, active compounds read low 0.91 | S. cerevisiae deletion strains, locus YGR092W, strain DBF2, active compounds read low 0.839 | S. cerevisiae deletion strains, locus YHR079C, strain IRE1, active compounds read low 0.876 | S. cerevisiae deletion strains, locus YHR082C, strain KSP1, active compounds read low 0.895 | S. cerevisiae deletion strains, locus YHR205W, strain SCH9, active compounds read low 0.926 | S. cerevisiae deletion strains, locus YIL147C, strain SLN1, active compounds read low 0.992 | S. cerevisiae deletion strains, locus YJL095W, strain BCK1, active compounds read low 0.9 | S. cerevisiae deletion strains, locus YJL128C, strain PBS2, active compounds read low 0.946 | S. cerevisiae deletion strains, locus YJL157C, strain FAR1, active compounds read low 0.908 | S. cerevisiae deletion strains, locus YJR016C, strain ILV3, active compounds read low 0.981 | S. cerevisiae deletion strains, locus YJR066W, strain TOR1 (second series), active compounds read low 0.892 | S. cerevisiae deletion strains, locus YJR066W, strain TOR1, active compounds read low 0.968 | S. cerevisiae deletion strains, locus YKL048C, strain ELM1, active compounds read low 0.934 | S. cerevisiae deletion strains, locus YKL067W, strain YNK1, active compounds read low 0.905 | S. cerevisiae deletion strains, locus YKL101W, strain HSL1, active compounds read low 0.887 | S. cerevisiae deletion strains, locus YKL193C, strain SDS22, active compounds read low 0.978 | S. cerevisiae deletion strains, locus YKL203C, strain TOR2, active compounds read low 0.979 | S. cerevisiae deletion strains, locus YLR133W, strain CKI1, active compounds read low 0.916 | S. cerevisiae deletion strains, locus YLR403W, strain SFP1, active compounds read low 0.914 | S. cerevisiae deletion strains, locus YML070W, strain DAK1, active compounds read low 0.868 | S. cerevisiae deletion strains, locus YMR001C, strain CDC5, active compounds read low 0.986 | S. cerevisiae deletion strains, locus YMR205C, strain PFK2 (second series), active compounds read low 0.918 | S. cerevisiae deletion strains, locus YMR277W, strain FCP1, active compounds read low 0.985 | S. cerevisiae deletion strains, locus YNL006W, strain LST8, active compounds read low 0.996 | S. cerevisiae deletion strains, locus YNL020C, strain ARK1, active compounds read low 0.898 | S. cerevisiae deletion strains, locus YNL161W, strain CBK1, active compounds read low 0.978 | S. cerevisiae deletion strains, locus YNL183C, strain NPR1, active compounds read low 0.836 | S. cerevisiae deletion strains, locus YNL207W, strain RIO2, active compounds read low 0.985 | S. cerevisiae deletion strains, locus YNL222W, strain SSU72, active compounds read low 0.969 | S. cerevisiae deletion strains, locus YNL307C, strain MCK1 (second series), active compounds read low 0.873 | S. cerevisiae deletion strains, locus YOL078W, strain AVO1, active compounds read low 0.978 | S. cerevisiae deletion strains, locus YOL136C, strain PFK27, active compounds read low 0.88 | S. cerevisiae deletion strains, locus YOR061W, strain CKA2, active compounds read low 0.898 | S. cerevisiae deletion strains, locus YOR119C, strain RIO1, active compounds read low 0.981 | S. cerevisiae deletion strains, locus YOR231W, strain MKK1, active compounds read low 0.849 | S. cerevisiae deletion strains, locus YOR329C, strain SCD5, active compounds read low 0.983 | S. cerevisiae deletion strains, locus YPL031C, strain PHO85, active compounds read low 0.913 | S. cerevisiae deletion strains, locus YPL153C, strain RAD53, active compounds read low 0.862 | S. cerevisiae deletion strains, locus YPL204W, strain HRR25, active compounds read low 0.896 | S. cerevisiae deletion strains, locus YPL209C, strain IPL1, active compounds read low 0.979 | S. cerevisiae deletion strains, locus YPR025C, strain CCL1, active compounds read low 0.984 | S. cerevisiae deletion strains, locus YPR106W, strain ISR1, active compounds read low 0.965 | S. cerevisiae deletion strains, locus YPR111W, strain DBF20, active compounds read low 0.953 | S. cerevisiae deletion strains, strain NNK1, active compounds read low 0.969 | S. cerevisiae deletion strains, strain TSCII, active compounds read low 0.98

Cn1nccc1NS(=O)(=O)c1cccc(Cl)c1
inactive: [3] 1.01 | [4] 1.01 | S. cerevisiae deletion strains, locus YCL061C, strain MRC1, active compounds read low 1.02 | [1] 1 | [5] 0.969 | [6] 1.04 | [7] 1.01 | [8] 1.02 | [2] 1.07 | [9] 1.01 | [10] 1.03 | [11] 1.02 | [12] 0.98 | [13] 1.04 | [14] 0.984 | [15] 1.07 | [16] 0.972 | [17] 0.998 | [18] 1.03 | [19] 0.957 | [20] 1.01 | [21] 1.03 | [22] 1 | [23] 0.995 | [24] 1 | [25] 0.975 | [26] 1.08 | [27] 1.01

Cc1cc(NS(=O)(=O)c2ccc(NS(=O)(=O)c3cc(C)c(Cl)cc3C)cc2)no1
inactive: [3] 0.991 | [4] 0.994 | [1] 1 | [5] 0.968 | [6] 1.07 | [7] 0.984 | [8] 1.01 | [2] 1.08 | [9] 0.982 | [10] 1.04 | [11] 1.01 | [12] 1 | [13] 0.979 | [14] 0.947 | [15] 1.09 | [16] 0.971 | [17] 0.99 | [18] 1.02 | S. cerevisiae deletion strains, locus YNL128W, strain TEP1, active compounds read low 0.981 | [20] 1.01 | [21] 0.979 | [22] 0.99 | [23] 1.01 | [28] 0.985 | [24] 1.04 | [25] 0.985 | [26] 1.09 | [27] 0.974

Cc1cc(NS(=O)(=O)c2ccc(NS(=O)(=O)c3ccc(Cl)cc3)cc2)no1
inactive: [3] 1.03 | [4] 1.02 | [1] 1 | [6] 0.956 | [7] 1.01 | [8] 1 | S. cerevisiae deletion strains, locus YGR229C, strain SMI1, active compounds read low 1.01 | [2] 1.07 | [9] 0.999 | S. cerevisiae deletion strains, locus YJL187C, strain SWE1, active compounds read low 1.01 | [10] 1.04 | [11] 1.02 | [12] 1.02 | [13] 1 | [14] 0.983 | [15] 1.07 | [16] 0.988 | [17] 1.01 | [18] 0.956 | [20] 1.02 | [21] 1.03 | [22] 1.01 | [23] 1.02 | [28] 1.06 | [24] 0.902 | [25] 0.995 | [26] 1.08

CCn1c(=O)c2[nH]c(-c3ccccc3)nc2n(CC)c1=O
inactive: S. cerevisiae deletion strains, locus YAL040C, strain CLN3, active compounds read low 1 | S. cerevisiae deletion strains, locus YCL061C, strain MRC1 (second series), active compounds read low 0.997 | S. cerevisiae deletion strains, locus YDR363W, strain ESC2, active compounds read low 1.01 | S. cerevisiae deletion strains, locus YER002W, strain NOP16, active compounds read low 1.04 | [19] 0.992 | S. cerevisiae deletion strains, locus YNL175C, strain NOP13, active compounds read low 1.01 | S. cerevisiae deletion strains, locus YNL197C, strain WHI3, active compounds read low 1.01 | S. cerevisiae deletion strains, locus YNL224C, strain SQS1, active compounds read low 1 | S. cerevisiae deletion strains, locus YOR083W, strain WHI5 (second series), active compounds read low 1.01 | [24] 1 | [25] 1.01
